Screening results from PubChem BioAssay.
KCNQ2 pot – potentiators of rat KCNQ2 potassium channel; Potassium voltage-gated channel subfamily KQT member 2 (Rattus norvegicus), O88943; CHO-K1 KCNQ2, FluxOR thallium flux fluorescence; stronger effect = higher value; B-score at 10 µM; 0.54% of 310,000 active; AID 2239, 2010;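 active means fluorescence ratio B-score at least 3 SD of library B-scores, with initial fluorescence B-score within 3 of them, cut at about 5.3 in these data; same plate scores as AID 2156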;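 further: B-score of peak minus minimum over baseline fluorescence ratio after K+ and Tl+ stimulus; positive B-score means potentiation of KCNQ2 with more thallium influx and brighter signal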
KCNQ2 inh – rat KCNQ2 potassium channel inhibitors, primary screen, cell-based, CHO-K1, FluxOR thallium flux, B-score | 1.1% of 310,000 active | B-score at 10 µM | 20 min; stronger effect = lower value | Potassium voltage-gated channel subfamily KQT member 2 (Rattus norvegicus), O88943;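 active means fluorescence ratio B-score at most minus 3 library SDs, with starting brightness B-score within 2 library SDs, cut at about -5.5 in these data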
Kir21 confirm – mouse Kir2.1 channel blockers, retest, confirmation, cell-based, FluxOR thallium flux, duplicate; Tl flux remaining, % of negative control (stronger effect = lower value), % at 10 µM; 41% of 2,300 active; shares compounds with KCNQ2 pot; AID 2032, 2009; Kir2.1-expressing cells, FluxOR thallium flux fluorescence; stronger effect = lower value;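 active means Primary-screen hit whose thallium flux fell at least 3 control SD below untreated wells in both duplicates, with normal baseline fluorescence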
HEK293 Tl flux – parental HEK293 activity in Kir2.1 inhibitor counter-screen; shares compounds with KCNQ2 pot; AID 2105; 19% of 2,300 active; parental HEK293 cells, FluxOR thallium flux fluorescence; 0% = unstimulated blank wells; FluxOR signal as % of negative control (100 = no effect), % at 10 µM;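 active means dye signal at least 3 control SD above or below untreated wells in both duplicates, raw fluorescence within 3, either direction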;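 further: percent is based on the flux ratio of peak minus minimum fluorescence over baseline F0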
CHO-K1 ctr – nonspecific thallium flux increase in parental CHO-K1, confirmation, counter-screen for KCNQ2 potentiator project, cell-based, FluxOR thallium flux, duplicate | shares compounds with KCNQ2 pot | parental CHO-K1 cells, FluxOR thallium flux fluorescence; zero = vehicle mean+3SD, 100% = vehicle-minus-blank window | activity increase over 3SD of controls, % at 10 µM | 43% of 1,200 active | AID 2282, 2010;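 active means signal rise of at least 3 SD above the untreated control mean, in both duplicate wells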;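 further: counter screen of KCNQ2 potentiator hits so any rise reflects channel-independent effects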
KCNQ1 sel pot – human KCNQ1 channel potentiation off-target, confirmation, selectivity assay for KCNQ2 potentiator project, cell-based, CHO, FluxOR thallium flux; shares compounds with KCNQ2 pot; CHO KCNQ1 stable, FluxOR thallium flux fluorescence; beyond 3SD, as % of vehicle-control signal; activation over 3SD threshold, % at 10 µM; 28% of 1,200 active; AID 2283, 2010;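 active means fluorescence ratio rise of at least 3 SD of vehicle wells above their mean, in both replicate wells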
KCNQ2 pot conf – rat KCNQ2 channel potentiators, confirmation, cell-based, CHO, FluxOR thallium flux, duplicate | shares compounds with KCNQ2 pot | 68% of 1,200 active | CHO-KCNQ2 cells, FluxOR thallium flux fluorescence | potentiation, less the hit threshold, % at 10 µM;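 active means fluorescence ratio rising 3 SD or more over the vehicle control mean in both replicates, plus primary screen hit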;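 further: peak minus minimum thallium fluorescence divided by baseline after K/Tl stimulus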
Kir21 spec – mouse Kir2.1 channel activation off-target, confirmation, selectivity assay for KCNQ2 potentiator project, cell-based, HEK293, FluxOR thallium flux. shares compounds with KCNQ2 pot. HEK293 Kir2.1, FluxOR thallium flux fluorescence. activity over 3SD threshold, % at 10 µM. 2% of 1,200 active. AID 2345, 2010;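 active means fluorescence ratio rise of at least 3 SD above the vehicle-control mean, seen in both replicates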
KCNQ2 W236L MoA – potentiators of retigabine-insensitive KCNQ2 W236L, mechanism study for KCNQ2 potentiator project, cell-based, rat KCNQ2 W236L, CHO, automated patch clamp. shares compounds with KCNQ2 pot. automated patch clamp current. current increase over 3SD of negative controls (%), stronger effect = higher value, % at 25 µM. 10% of 940 active. AID 2558, 2010;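 active means current increase at least 3 SD of the untreated controls above them in both duplicate recordings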
Large screens that a line does not name were inactive (follow-up assays come after a bar, where shown). The list is not random: actives were taken first. Their share in the collection is about 1.6%.

O=C(c1ccccc1)c1ccc(OCCn2cnc3ccccc3c2=O)cc1	none
O=C(NC1CCCC1)c1cc(=O)[nH]c2ccccc12	none (no result: KCNQ2 pot)
Cc1ccc(NC(=O)CC2CCCC2)c(Br)c1	KCNQ2 pot 16.4 | Kir21 confirm inactive | HEK293 Tl flux inactive | CHO-K1 ctr inactive | KCNQ1 sel pot inactive | KCNQ2 pot conf 52.4 | Kir21 spec inactive | KCNQ2 W236L MoA inactive
CCCN(CCO)C1CCN(CCc2ccccc2)CC1	none (no result: KCNQ2 pot)
Cc1nn(C)c(C)c1/C=C1/SC(=S)NC1=O	none
C=CCN1C(=O)C(Cc2ccccc2)S/C1=N/N=C/c1cccs1 (stereo not given)	none (no result: KCNQ2 pot)
Cc1cc(N=Cc2cc(Br)ccc2O)no1	KCNQ2 pot 9.1 | Kir21 confirm inactive | HEK293 Tl flux inactive | CHO-K1 ctr inactive | KCNQ1 sel pot inactive | KCNQ2 pot conf 0.8 | Kir21 spec inactive | KCNQ2 W236L MoA inactive
CS(=O)(=O)N1CCN(c2ccccc2NC(=O)c2cccc3ccccc23)CC1	none (no result: KCNQ2 pot)
Cc1ccc2c(c1)c1c(n2CC(O)CNC2CCCCC2)CCCC1 (stereo not given)	none (no result: KCNQ2 pot) | Kir21 confirm 51.0% | HEK293 Tl flux inactive
Clc1ccc2nc(-c3ccc(Cl)nc3)[nH]c2c1	KCNQ2 pot 6.9 | Kir21 confirm inactive | HEK293 Tl flux inactive | CHO-K1 ctr inactive | KCNQ1 sel pot 57 | KCNQ2 pot conf 5.7 | Kir21 spec inactive | KCNQ2 W236L MoA 3.5%
Cc1sc2nc(CN3CCOCC3)[nH]c(=S)c2c1C	KCNQ2 pot 19.5 | Kir21 confirm inactive | HEK293 Tl flux 412.5% | CHO-K1 ctr inactive | KCNQ1 sel pot inactive | KCNQ2 pot conf 101.2 | Kir21 spec inactive | KCNQ2 W236L MoA inactive
NC(=Nc1ccccc1)Nc1ccccc1	KCNQ2 pot 5.84 | Kir21 confirm inactive | HEK293 Tl flux inactive | CHO-K1 ctr 8.7 | KCNQ1 sel pot inactive | KCNQ2 pot conf 19.6 | Kir21 spec inactive | KCNQ2 W236L MoA inactive
Cc1cc(C)cc(NC(=O)C2CCCN2/C=C/C(=O)C(F)(F)F)c1 (stereo not given)	none
O=C(c1cccc(COc2ccc(Cl)cc2Cl)c1)N1CCN(c2ccccn2)CC1	none (no result: KCNQ2 pot)
CC(=O)Nc1ccc2nc(CN3CCN(CC=C(C)C)C(CCO)C3)ccc2c1 (stereo not given)	none
COc1ccccc1-c1nc(COc2ccc(Cl)cc2Cl)no1	none (no result: KCNQ2 pot)
CCOC(=O)c1c(CSC(=N)N)n(-c2ccc(C)cc2)c2cc(Br)c(OC(C)=O)cc12	none (no result: KCNQ2 pot) | Kir21 confirm 58% | HEK293 Tl flux inactive
O=C(N1CCOCC1)N(CCN1CCOCC1)Cc1cccc2ccccc12	none (no result: KCNQ2 pot)
O=C(NCCc1c[nH]c2ccccc12)OCCSS(=O)(=O)O	none
CCn1c(CNc2ccc(Cl)cc2)nnc1SCC(=O)OC1CCCCC1	none | Kir21 confirm 71% | HEK293 Tl flux inactive
N/C(=N/OC(=O)c1ccc(Cl)cc1)c1ncc([N+](=O)[O-])s1	none
S=c1nc(-c2ccccc2)n(-c2ccccc2)[nH]1	none
COc1cc(/C=N/NC(=O)Cc2ccc(Br)cc2)cc(OC)c1O	none
COC(=O)c1cccc(NC(=O)c2cccs2)c1C	none
Cc1cccc(NC(=O)C(=O)NNC(=O)c2ccc(C(C)(C)C)cc2)c1	KCNQ2 pot 16 | Kir21 confirm inactive | HEK293 Tl flux inactive | CHO-K1 ctr 22 | KCNQ1 sel pot 4.1 | KCNQ2 pot conf 44 | Kir21 spec inactive | KCNQ2 W236L MoA inactive
O=C(CC1SC(=O)NC1=O)Oc1ccc(/C=N/NC(=O)c2ccccc2O)cc1 (stereo not given)	none
Cn1c2ccccc2c(=O)c2cc(C#CC3(O)CCCCC3)ccc21	none
Cc1cccc(-n2c(=S)[nH]c3sc4c(c3c2=O)CCc2ccccc2-4)c1	KCNQ2 pot 5.6 | Kir21 confirm inactive | HEK293 Tl flux 196% | CHO-K1 ctr inactive | KCNQ1 sel pot inactive | KCNQ2 pot conf inactive | Kir21 spec inactive | KCNQ2 W236L MoA inactive
CC1CCc2sc(C(=O)NNC(=S)NC3CC3)cc2C1 (stereo not given)	none (no result: KCNQ2 pot)
CCN1CCN(CCCNC(=O)c2ccc(/C=C3/Sc4ccccc4N(Cc4ccccc4F)C3=O)cc2)CC1	none (no result: KCNQ2 pot)
COCCCn1c(=S)[nH]c2sc3c(c2c1=O)CCCS3	KCNQ2 pot 7.2 | Kir21 confirm inactive | HEK293 Tl flux 285% | CHO-K1 ctr inactive | KCNQ1 sel pot 47 | KCNQ2 pot conf 24 | Kir21 spec inactive | KCNQ2 W236L MoA inactive
O=C(CNC(=O)c1ccccc1F)Nc1ccccc1C(F)(F)F	none (no result: KCNQ2 pot)
O=S(=O)(c1ccccc1)N1CCN(Cc2ccc(Cl)cc2)CC1	none (no result: KCNQ2 pot)
Cc1ccc(-n2ncc(C(=O)Nc3cc(Cl)cc(Cl)c3)c2C2CCNCC2)cc1C	none (no result: KCNQ2 pot) | Kir21 confirm inactive | HEK293 Tl flux inactive
O=C(Nc1ccccc1)C1CC2CCC1C2 (stereo not given)	none
O=[N+]([O-])c1ccc(N/N=C/c2ccccc2O)cc1	KCNQ2 pot 7.86 | Kir21 confirm inactive | HEK293 Tl flux 74.0% | CHO-K1 ctr 56.3 | KCNQ1 sel pot inactive | KCNQ2 pot conf inactive | Kir21 spec inactive
CCCOc1cc(N(CC)CC)ccc1/C=C(/C#N)c1nc2ccc(C)cc2[nH]1	none (no result: KCNQ2 pot)
